Here are results for five compounds from PubChem BioAssay (NCATS).

Inconclusive results are not listed. Calls of active or inactive are those of the source. Calls follow the shape of the dose curve; as a rule, active = well fitted inhibition curve with a large enough effect; inconclusive = small, poorly fitted or top-dose-only effect; inactive = flat fitted curve, though single readings scatter.

Test [1] is described as follows: qHTS for identification of novel therapeutic agents for treatment of microphthalmiaassociated transcription factor (MiT) renal cell carcinoma (RCC) (AID 1963991). The conditions noted are these: CellTiter-Glo, 48 h, stronger effect = lower value. Summed up:
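Three TFE3-fusion RCC cell lines (UOK109, UOK124, UOK145), 500 cells/well, were exposed to the 1912-compound MIPE 4.0 library for 48 hours at 37 C. Viability was read by CellTiter-Glo luminescence, normalised to DMSO (100%) and empty wells (0%), with 11-concentration curve fits.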
(qHTS replaces the single test concentration by a dilution series.)

Test [2] can be described thus: qHTS profiling for inhibitors of Plasmodium falciparum proliferation (AID 504749). Also: nearly all actives have a fitted effect of over 60% in size. Also: potency is read from the fitted curve at half-maximal effect.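 As to activity, negative = inhibition: 0% = DMSO vehicle and full inhibition = artemisinin control.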 The settings on record: P. falciparum in erythrocytes, SYBR Green DNA, 72 h. Summed up: (§1)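 Three-day growth assay of blood-stage parasites in erythrocytes (0.3% parasitemia, 2.5% hematocrit) at 37 C, 5% CO2, quantified by SYBR Green DNA staining after overnight detergent lysis.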
The test system of another test is 7G8. The description is as above. The conditions noted are these: P. falciparum in erythrocytes, SYBR Green DNA, 72 h; series mostly up to 28.7 µM. Summed up:
as §1

A further test concerns AA1029. Described as above. The conditions noted are these: P. falciparum in erythrocytes, SYBR Green DNA, 72 h; series mostly up to 28.7 µM. Summed up:
as §1

For another test, the system named is AS120. The description is as above. The conditions noted are these: P. falciparum in erythrocytes, SYBR Green DNA, 72 h; series mostly up to 28.7 µM. Summed up:
as §1

The next test deals with ATS189. The test is described as above. The conditions noted are these: P. falciparum in erythrocytes, SYBR Green DNA, 72 h; series mostly up to 28.7 µM. Summed up: as §1
A further test has as its system ATS95. The description is as above. The conditions noted are these: P. falciparum in erythrocytes, SYBR Green DNA, 72 h; series mostly up to 28.7 µM. Summed up:
as §1

For another test, the system named is C2A. The description is as above. The settings on record: P. falciparum in erythrocytes, SYBR Green DNA, 72 h; series mostly up to 28.7 µM. Summed up:
as §1

In the next test the test system is CP185. The test is described as above. The conditions noted are these: P. falciparum in erythrocytes, SYBR Green DNA, 72 h; series mostly up to 28.7 µM. Summed up: as §1
Another test relates to CP191. The test is described as above. The conditions noted are these: P. falciparum in erythrocytes, SYBR Green DNA, 72 h; series mostly up to 28.7 µM. Summed up: as §1
A further test relates to CP192. Described as above. The settings on record: P. falciparum in erythrocytes, SYBR Green DNA, 72 h; series mostly up to 28.7 µM. Summed up: as §1
The next test has as its system CP194. The test is described as above. The conditions noted are these: P. falciparum in erythrocytes, SYBR Green DNA, 72 h; series mostly up to 28.7 µM. Summed up:
as §1

A further test concerns CP201. Described as above. The conditions noted are these: P. falciparum in erythrocytes, SYBR Green DNA, 72 h; series mostly up to 28.7 µM. Summed up:
as §1

The next test concerns CP211. The test is described as above. The conditions noted are these: P. falciparum in erythrocytes, SYBR Green DNA, 72 h; series mostly up to 28.7 µM. Summed up:
as §1

For another test, the system named is CP215. The description is as above. The settings on record: P. falciparum in erythrocytes, SYBR Green DNA, 72 h; series mostly up to 28.7 µM. Summed up: as §1
Another test has as its system CP217. The description is as above. The settings on record: P. falciparum in erythrocytes, SYBR Green DNA, 72 h; series mostly up to 28.7 µM. Summed up: as §1
Another test relates to CP237. The description is as above. The conditions noted are these: P. falciparum in erythrocytes, SYBR Green DNA, 72 h; series mostly up to 28.7 µM. Summed up:
as §1

The test system of the next test is CP238. The test is described as above. The settings on record: P. falciparum in erythrocytes, SYBR Green DNA, 72 h; series mostly up to 28.7 µM. Summed up:
as §1

For another test, the system named is 3D7. The description is as above. The conditions noted are these: P. falciparum in erythrocytes, SYBR Green DNA, 72 h; series mostly up to 28.7 µM. Summed up: as §1
The next test deals with CP203. The description is as above. The settings on record: P. falciparum in erythrocytes, SYBR Green DNA, 72 h; series mostly up to 28.7 µM. Summed up:
as §1

Setting [3] is: TFE3-RCC UOK109 viability, measured here: UOK109 Z-AUC.
Where [4] appears, read: TFE3-RCC viability, measured here: UOK124 Z-AUC.
[5] abbreviates: TFE3-RCC viability, measured here: UOK145 Z-AUC.
[6] abbreviates: at 12.8 µM (top of the series), parasite line A.
Setting [7] is: at 12.8 µM (top of the series), parasite line B.
Where [8] appears, read: at 28.7 µM (top of the series), parasite line A.
The mark [9] stands for this setting: at 28.7 µM (top of the series), parasite line B.

On to `Oc1ccc(OCc2ccccc2)cc1`, for which the z-score is 1.11 in test [1] (setting [3]), 0.685 in [1] (setting [4]) and 1.26 in test [1] (setting [5]). In addition, the activity, negative = inhibition was -21.7% (inactive) in [2] (setting [6]) and -19.8% (inactive) in test [2] (setting [7]). For the same compound, the Potency result in the test on 7G8, in the test on AA1029, in the test with AS120, in the test with ATS189, in the test on ATS95 and in the test with C2A was “inactive” throughout. The Potency result in the test on CP185, in the test with CP191, with CP192, in the test on CP194, in the test on CP201 and in the test with CP211 was “inactive” in each case. Besides, the Potency entry with CP215, in the test on CP217, in the test on CP237 and in the test with CP238 was “inactive” each time.
Take `Nc1cccc2c1CN(C1CCC(=O)NC1=O)C2=O` (stereo not given): the z-score in [1] (setting [3]) was 0.87; in [1] (setting [4]), 1.94; in test [1] (setting [5]), 0.731. Also, the activity, negative = inhibition in test [2] (setting [8]) is 12.2% (inactive); in [2] (setting [9]), 5.27% (inactive). For the same compound, the Potency result with 3D7, in the test with 7G8, in the test on AA1029, in the test with AS120, with ATS189 and in the test with ATS95 was “inactive” in each case. Further, the Potency entry with C2A, with CP185, in the test with CP191, in the test with CP192, in the test on CP194 and in the test on CP201 was “inactive” throughout. Further, the Potency result in the test on CP203, in the test with CP211, with CP215, in the test on CP217, in the test on CP237 and in the test on CP238 was “inactive” each time.
`COc1ccc2cc([C@H](C)C(=O)O)ccc2c1`: the z-score in test [1] (setting [3]) was determined as 1.29; in test [1] (setting [4]), 0.689; in [1] (setting [5]), 0.68. Further, the results for the activity, negative = inhibition in [2] (setting [6]) and in test [2] (setting [7]) were 6.49% (inactive) and -0.339% (inactive), respectively. The Potency entry in the test on 7G8, with AA1029, in the test with AS120, in the test with ATS189, with ATS95 and with C2A was “inactive” each time. Besides, the Potency result with CP185, in the test on CP191, in the test with CP192, with CP194, with CP201 and in the test with CP203 was “inactive” each time. The Potency result with CP211, in the test with CP215, in the test on CP217 and in the test with CP238 was “inactive” throughout.
`COC(=O)C1=C(C)NC(C)=C(C(=O)OCCCN2CCC(c3ccccc3)(c3ccccc3)CC2)C1c1cccc([N+](=O)[O-])c1` (stereo not given): the z-score stood at 1.29 in [1] (setting [3]), 0.568 in test [1] (setting [4]) and 0.759 in test [1] (setting [5]). Moreover, the Potency was 4.47 µM (active) in test [2] (parasite line A); 6.31 µM (active) in test [2] (parasite line B); 2.82 µM (active) in the test with 3D7; 2 µM (active) in the test with 7G8; 4.47 µM (active) in the test with AA1029; 2.82 µM (active) in the test with AS120. Further, the Potency with ATS189 was 4.47 µM (active); in the test on ATS95, 5.01 µM (active); in the test on C2A it was 3.98 µM (active); in the test with CP185, 7.08 µM (active); in the test on CP191, 4.47 µM (active); in the test with CP194 it was 5.36 µM (active). Also, the Potency was 9.53 µM (active) in the test on CP201; 9.53 µM (active) with CP203; 6.01 µM (active) in the test with CP211; 6.75 µM (active) with CP215; 3.55 µM (active) with CP217; 2.82 µM (active) in the test on CP237. Further, in the test with CP238, the Potency is 8.91 µM (active).
As for `CC(C)c1ccc2oc3nc(N)c(C(=O)O)cc3c(=O)c2c1`, the z-score in [1] (setting [3]) was determined as 0.102; in test [1] (setting [4]), 0.464; in test [1] (setting [5]), 0.404. The activity, negative = inhibition is -29.9% (inactive) in test [2] (setting [8]) and -11.5% (inactive) in test [2] (setting [9]). The Potency entry in the test on 3D7, in the test on ATS189, with ATS95, in the test with C2A, in the test with CP185 and with CP192 was “inactive” throughout. For the same compound, the Potency result with CP194, in the test on CP201, with CP203, with CP211, in the test on CP215 and with CP237 was “inactive” throughout. Besides, in the test with CP238, the Potency result is “inactive”.
